69 molecules from PMC4552634, “A New Set of Chemical Starting Points with Plasmodium falciparum Transmission-Blocking Potential for Antimalarial Drug Discovery” (PLoS ONE, 2015) can be followed below.

Hit rate of the full screen: of about 13,000 compounds, about 3,200 (25%) showed an effect of 50% or more. The list shows a part of the results.

This test deals with P. falciparum stage V gametocytes. On the set-up: BacTiter-Glo ATP luminescence viability of purified stage V gametocytes in 384-well plates, per cent inhibition versus DMSO. To be noted: 48 h, 5 µM; inhibitor.
On to `Cc1cc(C)n(Cc2ccc(C(=O)NCC3CCCCC3)cc2)n1` [TCMDC-141404], for which the “% Inhibition” value is recorded as -4.003%.
As for `COc1ccc(CCN(C)CCOc2ccc(NC(=O)c3cccc4c(=O)c5cc(SC)ccc5[nH]c34)cc2)cc1OC` [TCMDC-131958], the “% Inhibition” value worked out at 53.19%.
For `Cn1cc(CCNc2ccnc(N3CCC(c4ncc[nH]4)CC3)n2)c2ccccc21` [TCMDC-135120], the “% Inhibition” value was 26.64%.
The figure for `COc1ccc(N2CCN(CCCN3CCN(C(=O)c4ccc(/C=C/c5ccc(Cl)c(Cl)c5)cc4)CC3)CC2)c(OC)c1` [TCMDC-138215] is -35.25%.
With `c1cn(-c2ccc(CNc3nccc(Nc4ccc(OCCN5CCOCC5)cc4)n3)cc2)cn1` [TCMDC-134665], the “% Inhibition” value is listed as 13.33%.
On to `CC(C)CNCc1ccc(-c2cccc(CN(C(=O)CCC3CCCC3)C3CCN(Cc4ccccc4)CC3)c2)cc1` [TCMDC-140551], for which the “% Inhibition” value worked out at 80.54%.
For the molecule `Cc1noc(C)c1-c1cccc(CNCc2cccc(-c3ccc(-c4nc5ccccc5[nH]4)s3)c2)c1.O=C(O)C(F)(F)F` [TCMDC-133048], the “% Inhibition” value is listed as 14.32%.
Consider `NCC(=O)NC12CC3CC(CC(C3)C1)C2` [TCMDC-131419], for which the “% Inhibition” value was found to be -2.875%.
The figure for `CN1CCN(c2ccnc3ccc(NC(=O)Nc4cccc5c(-c6ccncc6)cccc45)cc23)CC1` [TCMDC-139252] is -0.3523%; for `COc1ccc(CN2CCC(CNC(C)c3cccc4ccccc34)CC2)cc1` (stereo not drawn) [TCMDC-141341] it is -19.33%.
As to `COc1ccc2[nH]cc(C3CCN(CCCCNC(=O)c4ccc(NC(=O)c5ccc(Cl)cc5)cc4)CC3)c2c1` [TCMDC-138328], the “% Inhibition” value was -10.4%.
The figure for `COc1cc(Cc2cnc(N)nc2N)cc(OCCCCC2NC(=O)NC2=O)c1OC` (stereo not drawn) [TCMDC-137299] is 4.359%; for `CC(=O)N(Cc1ccc(-c2ccc(CNCCc3ccccc3)cc2)cc1)C1CCN(Cc2ccccc2)CC1` [TCMDC-140530] it is 41.5%.
With `COc1ccccc1CCNc1nc(C)cc(NCCC(=O)Nc2ccccc2)n1` [TCMDC-134800], the “% Inhibition” value is 76.83%.
The figure for `CCCc1cc(O)c2c3c(c(=O)oc2c1)CN(C)CC3` [TCMDC-124226] is -5.24%; for `CC(=O)Nc1ccc(C(=O)Nc2ccc(-c3cccc(-c4nc5ccc(C(F)(F)F)cc5[nH]4)c3)cc2)cn1` [TCMDC-136829] it is 5.637%.
As for `O=C1NC(=S)N/C1=C/C=C/c1ccc([N+](=O)[O-])o1` [TCMDC-125757], the “% Inhibition” value is given as 95.66%.
The figure for `COc1ccc2nccc(NN=Cc3cccnc3)c2c1` [TCMDC-142032] is -14.51%.
As for `CC(C)CNCc1cccc(-c2ccc(CNc3ccc(C(=O)c4ccccc4)cc3)cc2)c1` [TCMDC-140728], the “% Inhibition” value is recorded as 10.94%.
The figure for `O=C1C(C2CCC(c3ccc(Cl)cc3)CC2)=C2OCC3COC2(O3)c2ccccc21` (stereo not drawn) [TCMDC-138169] is 65.18%.
Turning to `CCN(CC)CCN(Cc1ccc(-c2ccc(C(F)(F)F)cc2)cc1)C(=O)Cn1c(CCc2cccc(F)c2F)nc(=O)c2ccccc21` [TCMDC-140922], the “% Inhibition” value is given as 60.98%.
Regarding `Cl.c1ccc2c(Nc3ccc(Cc4ccc(Nc5c6ccccc6nc6ccccc56)cc4)cc3)c3ccccc3nc2c1` [TCMDC-137354], the “% Inhibition” value is reported as 113.6%.
As for `O=c1ccc2ncc(Cl)c3c2n1CC3CN1CCC(NCc2cc3c(cn2)OCCO3)CC1` (stereo not drawn) [TCMDC-135967], the “% Inhibition” value was 20.98%.
Consider `O=C(COc1ccccc1Cl)N1CCc2cc3nccc(N4CCN5CCC[C@H]5C4)c3cc21` [TCMDC-140049], for which the “% Inhibition” value amounted to 15.14%.
As to `COc1cccc(C2CCN(CCCCNC(=O)c3ccc(NC(=O)c4ccc(Cl)cc4)cc3)CC2)c1` [TCMDC-138312], the “% Inhibition” value is 21.15%.
For `Nc1c(Cl)cc(C(O)CNCCCCCCCCCc2ccccn2)cc1Cl` (stereo not drawn) [TCMDC-132100], the “% Inhibition” value is 20.05%.
On to `Cc1cc(Cl)c(S(=O)(=O)NC(C)(C)C)cc1OCC(=O)NC1CCCCC1` [TCMDC-124352], for which the “% Inhibition” value is listed as -13.59%.
As to `Cc1[nH]c2ccccc2c1C1=CCN(CCN2CCOc3c(Br)cccc3C2=O)CC1` [TCMDC-140965], the “% Inhibition” value is recorded as -7.337%.
As for `COc1ccc2ncc(Cl)c([C@H](O)CN3CCC(NCc4cc5c(cn4)OCCO5)CC3)c2c1` [TCMDC-135469], the “% Inhibition” value came out at 53.55%.
As for `COc1ccc2nc(C)cc(Nc3ccc(Oc4ccc5ccccc5c4)c(Cl)c3)c2c1` [TCMDC-124209], the “% Inhibition” value is recorded as -14.35%.
In the case of `CC(=O)Nc1ncc(C(=O)Nc2cccc(-c3cccc(-c4nc5ccccc5[nH]4)c3)c2)s1` [TCMDC-136911], the “% Inhibition” value was determined as 11.96%.
Take `O=C(N[C@@H](CC1CCCCC1)C(=O)NC1CC1)c1ccc(O)c(-c2cccc(C(F)(F)F)c2)c1` [TCMDC-140807]: the “% Inhibition” value is listed as 9.846%.
Take `O=[N+]([O-])c1cccc(-n2nc(NCc3ccc(Cl)cc3)nc2-c2ccc(F)c(C(F)(F)F)c2)c1` [TCMDC-133541]: the “% Inhibition” value amounted to 77.17%.
The figure for `COc1ccccc1CN1CCC(NC(=O)c2ccc(-c3ccc(N(C)C)cc3)s2)CC1` [TCMDC-134357] is 85.69%; for `N#Cc1cccc(C(=O)Nc2ccc(-c3nc4ccccc4[nH]3)cc2)c1` [TCMDC-124812] it is 70.91%; for `COc1ccccc1N1CCN(CCCCNC(=O)c2ccc(NC(=O)c3ccc(OC(F)(F)F)cc3)cc2)CC1` [TCMDC-137780] it is -5.009%.
Regarding `Cc1cccc2nc(-c3ccc(-c4cccc(CN5CCC(CCN6CCCCC6)CC5)c4)s3)[nH]c12.O=C(O)C(F)(F)F` [TCMDC-133923], the “% Inhibition” value stood at 107.3%.
Turning to `CN(C)CCN(C)Cc1ccc(-c2ccc3c(Nc4ccc(Cl)cc4F)ccnc3c2)o1` [TCMDC-138388], the “% Inhibition” value was found to be 33.59%.
Take `O=C(Nc1ccc(C(F)(F)F)cc1)c1ccc(NCCCN2CCCCCC2)c([N+](=O)[O-])c1` [TCMDC-125681]: the “% Inhibition” value is given as 11.61%.
For the molecule `COc1ccc(CCN(Cc2cccs2)C(=O)c2cc3sccc3n2C)cc1OC` [TCMDC-123572], the “% Inhibition” value is recorded as 18.98%.
With `N#Cc1ccc(CN2CCC(Oc3ccc(NC(=O)c4cccs4)cc3Cl)CC2)cc1` [TCMDC-133955], the “% Inhibition” value came out at 10.06%.
The figure for `CCOC(=O)c1cn(CC)c2cc(OCc3ccccc3)ccc2c1=O` [TCMDC-141680] is 0.3884%; for `CCCN(CCC)S(=O)(=O)c1ccc(C(=O)Nc2nc3ccc(-c4cc(=O)[nH]c(Nc5ccccc5Cl)n4)cc3[nH]2)cc1` [TCMDC-135852] it is -12.1%.
As to `N#Cc1ccc(NC(=Nc2ccccc2Br)N(C2CCCCC2)C2CCCCC2)c(O)c1` [TCMDC-140131], the “% Inhibition” value came out at -34.98%.
For `COc1cccc(C(=O)Nc2nc3c(s2)CCN(Cc2ccccc2N2CCNCC2)CC3)c1.O=C(O)C(F)(F)F` [TCMDC-134190], the “% Inhibition” value was determined as 63.98%.
`Cc1cc(NCCc2ccccc2)nc(/N=C(\N)Nc2ccc(Cl)cc2)n1` [TCMDC-131843]: the “% Inhibition” value is on record as 52.3%.
As to `Cc1c(OC(C)C)nc2ccccc2c1C(=O)N[C@H](c1cccc(F)c1)C1CC1` [TCMDC-135994], the “% Inhibition” value is -18.71%.
With `O=C(Nc1ccc(OC2CCN(Cc3ccc(F)cc3)CC2)c(Cl)c1)c1ccco1` [TCMDC-133750], the “% Inhibition” value is listed as 24.88%.
Regarding `CCn1c(-c2nc(-c3ccnc(N4CCN(C)CC4)c3)cnc2N)nc2cc(S(C)(=O)=O)ccc21` [TCMDC-134155], the “% Inhibition” value was 31.49%.
The figure for `CC(C)C(=O)n1ncc2c3c(N)nc(N)nc3ccc21` [TCMDC-137841] is -14.38%.
For the molecule `C[C@H](NC(=O)c1c(CN2CCC(N3CCCCC3)CC2)c(-c2ccccc2)nc2cc(O)ccc12)C1CCCCC1` [TCMDC-140408], the “% Inhibition” value was 25.99%.
With `CC(C)n1ncc2c(C(=O)N3CCCc4ccccc43)cc(-c3ccccc3)nc21` [TCMDC-125456], the “% Inhibition” value stood at 70.11%.
The figure for `O=C(Nc1cccc(CN2CCCN(Cc3ccc(O)cc3)CC2)c1)c1ccc2ccccc2c1` [TCMDC-141857] is 26.89%; for `COc1cccc(C(=O)Nc2sc3c(c2C(N)=O)CCCC3)c1OC` [TCMDC-123542] it is -31.1%.
Regarding `Cc1[nH]c(C)c(-c2ccc(Oc3ccc(Cl)c(Cl)c3)cc2)c(=O)c1Br` [TCMDC-137397], the “% Inhibition” value came to 72.37%.
With `N#Cc1c(Cl)cccc1Oc1ccc(S(=O)(=O)N2CCC(CN3CCC(c4c[nH]c5ccccc45)CC3)CC2)cc1` [TCMDC-140172], the “% Inhibition” value is on record as 15.16%.
Regarding `COc1cc(C(=O)NC2CCN(Cc3ccccc3)CC2)ccc1-c1nc2cc(Cl)c(C)cc2[nH]1` [TCMDC-140028], the “% Inhibition” value is -62.59%.
`c1ccc(CCNCc2cccc(-c3ccccc3CNCc3ccc4c(c3)OCO4)c2)nc1` [TCMDC-140068]: the “% Inhibition” value came out at 70.81%.
With `Nc1cccc(CNCc2ccc(-c3cccc(-c4nc5ccccc5[nH]4)c3)cc2)c1.O=C(O)C(F)(F)F` [TCMDC-132924], the “% Inhibition” value is reported as -75.75%.
Turning to `O=[N+]([O-])c1cc2c(cc1C=NNc1nc(Nc3ccccc3)nc(Nc3ccccc3)n1)OCO2` [TCMDC-124249], the “% Inhibition” value is given as -0.02415%.
Turning to `Cc1cccc2[nH]c(-c3cccc(-c4cccc(NC(=O)CNc5ccc(C(N)=O)cc5)c4)c3)nc12` [TCMDC-132165], the “% Inhibition” value is -3.752%.
On to `COc1cc(C(=O)Nc2nc3ccccc3[nH]2)ccc1OCC(=O)Nc1cccc(C(F)(F)F)c1` [TCMDC-125460], for which the “% Inhibition” value is recorded as 11.63%.
Regarding `COCC(C)n1c(SC(C)C(=O)Nc2cc([N+](=O)[O-])ccc2Cl)nc2ccccc2c1=O` (stereo not drawn) [TCMDC-123709], the “% Inhibition” value is on record as -35.25%.
As to `O=C(C=Cc1ccc(Cl)c(Cl)c1)NCCCCCN1CCC(CCNS(=O)(=O)c2ccc(F)cc2)CC1` [TCMDC-139585], the “% Inhibition” value was 78.1%.
Take `Fc1ccc2[nH]c(-c3ccc(-c4ccc(CNCc5cnn(-c6ccccc6)n5)cc4)cc3)nc2c1.O=C(O)C(F)(F)F` [TCMDC-132969]: the “% Inhibition” value is 45.68%.
Consider `CC[C@H]1CN(Cc2ccccc2Br)CC[C@H]1CCCc1ccnc2ccc(O)cc12` [TCMDC-140335], for which the “% Inhibition” value is -7.327%.
`O=C(NCCCCCN1CCC(c2c[nH]c3ccccc23)CC1)Nc1ccc(Cl)c(Cl)c1` [TCMDC-139117]: the “% Inhibition” value came to 79.3%.
The figure for `CC(C)C[C@H]1C(=O)N[C@H](C2Cc3ccccc3C2)C(=O)N1[C@@H](C(=O)Nc1ccccc1OCc1ccccc1)c1ccc(F)cc1F` [TCMDC-138775] is -10.16%; for `COc1cccc(CN2Cc3ccccc3OC3(CCN(Cc4c[nH]c5cnccc45)CC3)C2)c1` [TCMDC-133378] it is 19.44%.
